Laboratory results: PubChem BioAssay (NCATS)
A number with no mark means an inactive call. Active and inactive are the calls of the source. Calls come from the whole dose curve; as a rule, active = well fitted inhibition curve with a large enough effect; inconclusive = small, poorly fitted or top-dose-only effect; inactive = no such curve, though single readings can be large or run the other way.

assay: qHTS assay for measurement of the activity of small molecule inhibitors on Zika virus induced Caspase-3 activity in human astrocytoma cells (AID 1224859); settings: SNB-19 ZIKV-induced caspase-3/7, luminescence, 6 h; series mostly up to 45.7 µM; activity change, negative = inhibition: at the top concentration
From the text: National Center for Advancing Translational Sciences [NCATS]
Johns Hopkins University School of Medicine
Increase in the Caspase-3 activity indicates an activation of apoptosis cell death pathway caused by Zika virus infection in certain types of neuronal cells including human neural progenitor cells (hNPCs), astrocytes, and astrocytoma cell line (SNB-19). This cell-based caspase-3 activity assay measures the increased caspase-3 activity in the astrocytoma cell line (SNB-19) after a 6-hour Zika virus infection with a luminescence readout. A decrease in the luminescence signal in this assay by small molecule treatment indicates an inhibitory effect of that small molecule on the Zika virus induced caspase-3 activity that may correlate with its effect on reduction of Zika virus caused cell death.
The medium for SNB-19 cells is composed of RPMI 1640 (ATCC, Cat.# 30-2001), 10% fetal bovine serum (FBS) (GE healthcare Life Sciences, Cat.# SH30071.03), and 1% Pen/Strep (Gibco, Cat.# 15140-122). A Caspase-Glo 3/7 assay kit (catalog number G8092; Promega, Madison, WI) was used to detect caspase-3 activity induced by Zika virus infection in human cells. The reagent mixture was reconstituted as described in the protocol from the manufacturer. Polystyrene tissue culture treated and PDL coated white plates were obtained from Greiner Bio-One (Monroe, NC). Cells were seeded in 384- or 1536-well assay plates and cultured at 37 C with 5% CO2 for 16 to 20 hours. The typical cell seeding density in the 1536-well plate assay is 250 cells/well in 3ul medium for SNB-19 cells in tissue culture treated plates. Compounds were added to cells and incubated for one hour before addition of ZIKV solution to cells (2 FFU/cell). After incubation at 37 C with 5% CO2 for 6 hours, the reagent mixture of Caspase-Glo 3/7 assay kit was added to each well, followed by incubation at room temperature for 30 minutes. The luminescence intensity of the assay plates was measured using a ViewLux plate reader (PerkinElmer). Data were normalized by using the cell-containing wells without ZIKV as a negative control (0% induction of caspase 3/7 activity) and wells containing ZIKV infected cells (Caspase-3 activity induced) as a positive control (100% induction of caspase 3 activity). The percentage inhibitions of the increased Caspase-3 activity by small molecule inhibitors were then calculated.

With CCCNC(=O)NS(=O)(=O)c1ccc(Cl)cc1 the Potency was “inactive”.
For NCCS, the Potency was “inactive”.
For CC[C@]1(O)C[C@@H]2CN(CCc3c([nH]c4ccccc34)[C@@](C(=O)OC)(c3cc4c(cc3OC)N(C)[C@H]3[C@@](O)(C(=O)OC)[C@H](OC(C)=O)[C@]5(CC)C=CCN6CC[C@]43[C@@H]65)C2)C1, the Potency was “inactive”.
With C[N+](C)(C)CCCCCC[N+](C)(C)C the Potency was “inactive”.
In the case of CCN(CC)C(=O)c1ccc(O)c(OC)c1, the Potency is reported as “inactive”.
For Clc1ccc(Cn2c(CN3CCCC3)nc3ccccc32)cc1, the Potency was “inactive”.

First: O=c1[nH]cnc2c1ncn2[C@H]1CC[C@@H](CO)O1
Second: OC[C@H]1O[C@@H](n2cnc3c2NC=NC[C@@H]3O)C[C@H]1O
The “activity change, negative = inhibition” value of the first is higher: 14.4% for the first, 4.12% for the second.

Compared with CC=CC(=O)N(CC)c1ccccc1C, O=C(NCc1ccccc1)c1csc(Nc2ccncn2)n1 is higher in “activity change, negative = inhibition” value: 11.6% for the first, 22.7% for the second.

Compared with NC(=O)[C@@H](CCC(F)(F)F)N(Cc1ccc(-c2ncon2)cc1F)S(=O)(=O)c1ccc(Cl)cc1, NC(=O)c1ccc2nc(-c3ccc(Oc4ccc(Cl)cc4)cc3)[nH]c2c1 is higher in “activity change, negative = inhibition” value: 2.06% for the first, 19.7% for the second.

Going from CN(C[C@@H]1COCCO1)S(=O)(=O)Nc1ccc2ccc3ncc(-c4cnn(C)c4)cc3c(=O)c2c1 to Cc1ccn(-c2ccc(-c3ncco3)cc2)c(=O)c1-c1ccc2nc(N)ncc2c1, the “activity change, negative = inhibition” value falls from 6.83% to -8.62%.

Going from CN1CCN(CCOc2cc(OC3CCOCC3)c3c(Nc4c(Cl)ccc5c4OCO5)ncnc3c2)CC1 to COc1cc(N2CCC(N3CCN(C)CC3)CC2)ccc1Nc1ncc(Cl)c(Nc2ccccc2S(=O)(=O)C(C)C)n1, the “activity change, negative = inhibition” value rises from 29.3% to 96.9%.

First: CCOC(CN1C(=O)[C@](CC(=O)Nc2ccc(C)cc2)(NC(=O)Nc2ccc(C)cc2)c2ccccc21)OCC
Second: CC(C)C[C@H](CC(=O)O)C(=O)N[C@@H](Cc1c[nH]c2ccccc12)C(=O)N[C@@H](C)c1ccccc1
The “activity change, negative = inhibition” value of the first is higher: 42.3% for the first, -2% for the second.

First: O=C(OCC#CCSc1nnc(-c2cccc3ccccc23)o1)c1cc2ccccc2s1
Second: O=c1cc(N2CCOCC2)oc2c(-c3cccc4c3sc3ccccc34)cccc12
The “activity change, negative = inhibition” value of the first is lower: -10.2% for the first, 8.69% for the second.

Compared with Cc1ccc([C@@H]2O[C@H](CO)[C@@H](O)[C@H](O)[C@@H]2O)cc1Cc1ccc(-c2ccc(F)cc2)s1, COc1cc(NC(=O)c2ccc(-c3ccc(Cl)cc3)o2)cc(OC)c1 is lower in “activity change, negative = inhibition” value: 8.69% for the first, -11.3% for the second.

Compared with N[C@H](CSC(c1ccccc1)(c1ccccc1)c1ccccc1)C(=O)O, CS(=O)(=O)N(Cc1ccco1)CC(O)Cn1c2ccccc2c2ccccc21 (stereo not given) is lower in “activity change, negative = inhibition” value: 10.3% for the first, -19.6% for the second.

First: CO[C@H]1C[C@@H]2CC[C@@H](C)[C@@](O)(O2)C(=O)C(=O)N2CCCC[C@@H]2C(=O)O[C@H]([C@H](C)C[C@@H]2CC[C@H](OP(C)(C)=O)[C@H](OC)C2)CC(=O)[C@H](C)C=C(C)[C@@H](O)[C@@H](OC)C(=O)[C@H](C)C[C@H](C)C=CC=CC=C1C
Second: CO[C@H]1C[C@@H]2CC[C@@H](C)[C@@](O)(O2)C(=O)C(=O)N2CCCC[C@@H]2C(=O)O[C@H]([C@H](C)C[C@@H]2CC[C@H](OCCO)[C@H](OC)C2)CC(=O)[C@H](C)C=C(C)[C@@H](O)[C@@H](OC)C(=O)[C@H](C)C[C@H](C)C=CC=CC=C1C
The “activity change, negative = inhibition” value of the first is lower: 19.6% for the first, 43.6% for the second.

First: CC(C)C(=O)Nc1ncc(-c2cc(C(F)F)nn2-c2c(Cl)cccc2Cl)s1
Second: Clc1cc(Cl)cc(CNc2ncncc2-c2ccc3c(c2)OCO3)c1
The “activity change, negative = inhibition” value of the first is lower: 5.5% for the first, 10.9% for the second.

Compared with CC=C(C)C(=O)O[C@H]1C(C)=C[C@]23C(=O)[C@@H](C=C(CO)[C@@H](O)[C@]12O)[C@H]1[C@@H](C[C@H]3C)C1(C)C, CC(=O)O[C@]1(C(C)=O)CC[C@@H]2[C@@H]3C[C@H](C)C4=CC(=O)CC[C@]4(C)[C@H]3CC[C@@]21C is higher in “activity change, negative = inhibition” value: 1.45% for the first, 17.7% for the second.

First: CC(C)(Cc1ccc2ccccc2c1)NC[C@@H](O)COc1cccc(Cl)c1C#N
Second: CCNc1cc(NC2CCC(O)CC2)nc(Nc2ccc3c(ccn3Cc3ccccc3)c2)n1 (stereo not given)
The “activity change, negative = inhibition” value of the first is lower: -5.25% for the first, -3.92% for the second.

Compared with C=CCc1ccc(O)c(-c2ccc(O)c(CC=C)c2)c1, O=c1cc(-c2ccc(O)cc2)oc2cc(O)cc(O)c12 is lower in “activity change, negative = inhibition” value: 126% for the first, -19.1% for the second.

First: N[C@@]1(C(=O)O)CS(=O)(=O)[C@H]2[C@H](C(=O)O)[C@H]21
Second: COC1CCC(N(C(=O)C2CCC(C)CC2)c2cc(C3=CCCCC3)sc2C(=O)O)CC1 (stereo not given)
The “activity change, negative = inhibition” value of the first is higher: 5.61% for the first, -20.9% for the second.

Compared with CC[C@]1(O)C[C@@H]2CN(CCc3c([nH]c4ccccc34)[C@@](C(=O)OC)(c3cc4c(cc3OC)N(C=O)[C@@H]3C45CCN4CC=C[C@](CC)([C@H]45)[C@@H](OC(C)=O)[C@]3(O)C(=O)OC)C2)C1 (stereo not given in full), O=C1c2c(O)cc(O)cc2O[C@H](c2cc(O)c(O)c(O)c2)[C@H]1O is lower in “activity change, negative = inhibition” value: -10.6% for the first, -30.8% for the second.

Compared with Clc1ccc(C(c2ccc(Cl)cc2)n2cc[n+](CC(OCc3ccc(Cl)cc3Cl)c3ccc(Cl)cc3Cl)c2)cc1 (stereo not given), Nc1nc(F)nc2c1ncn2[C@@H]1O[C@H](COP(=O)(O)O)[C@@H](O)[C@H]1O is lower in “activity change, negative = inhibition” value: 1.87% for the first, -1.67% for the second.
